Source: PubChem (National Center for Advancing Translational Sciences (NCATS))
This is a sample that favours compounds with a hit; in the whole collection about 2.4% have one here.
Prx2 Sm inh: Schistosoma Mansoni Peroxiredoxins (Prx2); Schistosoma mansoni peroxiredoxin 2 (Prx2); S. mansoni Prx2 activity coupled to TGR/GSH (TGR is thioredoxin glutathione reductase), NADPH fluorescence loss, qHTS; Potency, µM; 65,000 compounds, 0.07% hits
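Enzyme mix: 100 uM NADPH, 25 nM TGR, 700 uM GSH, 50 nM Prx2 in 100 mM phosphate pH 7.4, 10 mM EDTA, 0.01% Tween-20. 15 min RT with compound; NADPH/GSH added, H2O2 starts reaction; NADPH fluorescence read 8 min.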
AmpC inh det: Promiscuous and Specific Inhibitors of AmpC Beta-Lactamase (assay with detergent) | Potency, µM (top dose mostly 28.7 µM), inactives show at the top dose activity change, negative = inhibition | AID 584, 2007 | 71,000 compounds, 0.09% hits | purified AmpC, nitrocefin hydrolysis with detergent | P00811; active means well fitted curve in the direction sought with a large enough effect; inconclusive means small, poorly fitted or top-dose-only effect; further: on the % scale 0 is the no-effect control and ±100 the full control effect
Target sequence (P00811 whole entry, looked up): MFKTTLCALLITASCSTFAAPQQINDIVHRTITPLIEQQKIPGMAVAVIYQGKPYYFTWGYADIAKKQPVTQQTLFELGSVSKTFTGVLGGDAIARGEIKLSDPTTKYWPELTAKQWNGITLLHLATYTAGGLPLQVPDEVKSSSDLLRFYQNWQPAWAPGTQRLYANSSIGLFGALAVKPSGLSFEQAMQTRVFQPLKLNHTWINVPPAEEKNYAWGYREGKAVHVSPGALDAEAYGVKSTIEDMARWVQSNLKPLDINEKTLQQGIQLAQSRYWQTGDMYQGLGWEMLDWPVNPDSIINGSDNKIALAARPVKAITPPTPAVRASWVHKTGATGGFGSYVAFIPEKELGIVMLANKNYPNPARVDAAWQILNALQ
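E. coli AmpC (5.3 nM) in 20 mM phosphate pH 7.0 with 0.01% Triton X-100, preincubated 15 min RT with compound; nitrocefin (2 uL of 800 uM stock) hydrolysis followed by 480 nm absorbance every 20 s over 4 min.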
AmpC nodet inh: Promiscuous and Specific Inhibitors of AmpC Beta-Lactamase (assay without detergent); P00811; AmpC nitrocefin hydrolysis, absorbance 480 nm, no detergent; Potency, µM (doses to about 28.7 µM), for inactives: at the highest dose activity change, negative = inhibition; 71,000 compounds, 1.8% hits; AID 585, 2007; further: % of control where 0% means no effect
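AmpC, 20 mM phosphate pH 7.0; 15 min cpd preinc, RT; start with nitrocefin (800 uM stock); A480 kinetic read, 20 s intervals, 4 min. No-enzyme wells = negative control.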
LT uptake inh: qHTS Assay for Anthrax Lethal Toxin Internalization | Cells, anthrax lethal toxin internalization, FRET ratio (460/530) | Potency, µM (top dose mostly 40 µM), without a hit: top-dose activity change, negative = inhibition, most hits filed as inhibitors | 70,000 compounds, 0.67% hits; further: on the % scale 0 is the no-effect control and ±100 the full control effect; nearly all actives have a fitted effect of over 50% in size
* hit, by the source's call; [ ] = remark or other dose. Unless noted, the call rests on the fitted dose curve. Potency means the concentration at half of the fitted maximal effect.

Screening O=C(Nc1ccccc1)N1CCCC2(CCN(C(=O)c3csnn3)CC2)C1 returned Prx2 Sm inh >57, AmpC inh det 1%, AmpC nodet inh -3% and LT uptake inh 6%.
Screening CCc1cccc(OCC(=O)Nc2ccc(S(=O)(=O)Nc3onc(C)c3C)cc2)c1 returned Prx2 Sm inh >57, AmpC inh det 12%, AmpC nodet inh 4µM*[single pt active] and LT uptake inh -8%.
`COc1ccccc1NC(=O)N1CCN(c2ccccn2)CC1` gave Prx2 Sm inh >57, AmpC inh det 13%, AmpC nodet inh 4µM*[single pt active] and LT uptake inh 6%.
`O=C(N[C@@H](Cc1ccccc1)C(=O)CCl)OCc1ccccc1` gave Prx2 Sm inh >57, AmpC inh det -5%, AmpC nodet inh -2% and LT uptake inh 16µM*.
For CC1=C(C(=O)OC(C)C)C(c2c[nH]c3ccccc23)n2ncnc2N1 (stereo not given) the results were Prx2 Sm inh >57, AmpC inh det 12%, AmpC nodet inh 4µM*[single pt active] and LT uptake inh 4%.
For CCOC(=O)C1CCCN(c2c(NCCCN(C)c3ccccc3)c(=O)c2=O)C1 (stereo not given) the results were Prx2 Sm inh >57, AmpC inh det 11%, AmpC nodet inh 42% and LT uptake inh inconclusive.
`O=C1CCC(=O)N1c1cccc(-c2nc3ccccc3o2)c1` gave Prx2 Sm inh >57, AmpC inh det 12%, AmpC nodet inh 4µM*[single pt active] and LT uptake inh 1%.
`COc1cccc(Nc2cc(C)nc3ccccc23)c1` gave Prx2 Sm inh >57, AmpC inh det 0%, AmpC nodet inh 3% and LT uptake inh -11%.
`Cc1ccc(-c2nc(CS(=O)CC(=O)NCCCN3CC(C)CC(C)C3)c(C)o2)cc1` (stereo not given) gave Prx2 Sm inh >57, AmpC inh det 14%, AmpC nodet inh 4µM*[single pt active] and LT uptake inh -7%.
N#Cc1c(-c2ccccc2)no[n+]1[O-] was read as Prx2 Sm inh 8.7*, AmpC inh det 0%, AmpC nodet inh 3% and LT uptake inh -5%.
For Cc1c(C(=O)OCc2ccccc2)[nH]c2c1C(=O)CC(c1ccco1)C2 (stereo not given) the results were Prx2 Sm inh >57, AmpC inh det 1%, AmpC nodet inh 13µM*[single pt active] and LT uptake inh inconclusive.
CC[C@H]1C2=C3C(CC[C@H]4C(OC)OC[C@](C)([C@@H]34)N(C(=O)OC(C)(C)C)C2)C(CO)C1CO (stereo not given in full) was read as Prx2 Sm inh >57, AmpC inh det 5%, AmpC nodet inh 161% and LT uptake inh inconclusive.
`Cn1c(NCc2ccccc2Cl)nc2ccccc21` gave Prx2 Sm inh >57, AmpC inh det 10%, AmpC nodet inh 4µM*[single pt active] and LT uptake inh -24%.
`NC(=NCCC[C@@H](N)C(=O)O)N[N+](=O)[O-]` gave Prx2 Sm inh >57, AmpC inh det -4%, AmpC nodet inh 7% and LT uptake inh 2%.
`CC(C)CCSc1nnc(Cn2c(=O)sc3ccccc32)n1C` gave Prx2 Sm inh >57, AmpC inh det 14%, AmpC nodet inh 4µM*[single pt active] and LT uptake inh -13%.
`COC(=O)C(C(C)=O)C(=O)C(Cc1ccccc1)NC(=O)OCc1ccccc1` (stereo not given) gave LT uptake inh -12%[8 µM].
`COc1ccc(CNc2ccnc(-c3ccccc3Cl)n2)c(OC)c1` gave Prx2 Sm inh >57, AmpC inh det -2%, AmpC nodet inh 31% and LT uptake inh inconclusive.
`COc1ccccc1S(=O)(=O)Cc1ccc(C(=O)NCc2cccs2)o1` gave Prx2 Sm inh >57, AmpC inh det -9% and AmpC nodet inh -2%.
`COc1ccc2[nH]cc(CCNc3ccnc(-c4ccc(N(C)C)cc4)n3)c2c1` gave Prx2 Sm inh >57, AmpC inh det -4%, AmpC nodet inh -6% and LT uptake inh 7.9µM*.
Screening O=C(CC1SC2=NCCN2C1=O)Nc1ccc(Br)cc1 (stereo not given) returned Prx2 Sm inh >57, AmpC inh det -2%, AmpC nodet inh 8% and LT uptake inh inconclusive.
Nc1ccc(O)c(-c2nc3ccccc3s2)c1 was read as Prx2 Sm inh >57, AmpC inh det 7%, AmpC nodet inh 0.4µM* and LT uptake inh inconclusive.
For CCCc1nnc(NC(=O)NCCN2C(=O)C3C4C=CC(C4)C3C2=O)s1 (stereo not given) the results were Prx2 Sm inh >57, AmpC inh det 14%, AmpC nodet inh 4µM*[single pt active] and LT uptake inh 2%.
For COc1ncc2nc(-c3ccc(F)cc3)c(=O)n(C)c2n1 the results were Prx2 Sm inh >57, AmpC inh det -1%, AmpC nodet inh 3% and LT uptake inh -10%.
Screening O=C(Cl)c1cccc([N+](=O)[O-])c1 returned AmpC inh det 14%, AmpC nodet inh 0% and LT uptake inh 13%.
For COc1ccc(CCNC(=O)C2(C)CCC(=O)N2CCC(C)C)cc1OC (stereo not given) the results were Prx2 Sm inh >57, AmpC inh det 18%, AmpC nodet inh 4µM*[single pt active] and LT uptake inh -21%.
`O=C(O)[C@H]1O[C@H]1C(=O)O` gave Prx2 Sm inh >57, AmpC inh det -3%[5.75 µM], AmpC nodet inh -6%[5.75 µM] and LT uptake inh 0%[8 µM].
`Cc1ccc2oc(=O)c3cc(C(=O)NCCN4CCN(C)CC4)sc3c2c1` gave Prx2 Sm inh >57, AmpC inh det 14%, AmpC nodet inh 4µM*[single pt active] and LT uptake inh -17%.
For CCCCCCCCCC[Si](C)(C)CCC(=O)N[C@@H](Cc1ccc(C)cc1)c1ccccc1 the results were Prx2 Sm inh >57, AmpC inh det -4%, AmpC nodet inh -8% and LT uptake inh -3%.
Cc1ccc(-c2noc(-c3ccccc3Br)n2)cc1 was read as AmpC inh det 10%, AmpC nodet inh -17% and LT uptake inh inconclusive.
Screening COC1=C[C@H]2[C@@H]3Cc4ccc(OC)c(O)c4[C@@]2(CCN3C)CC1=O returned Prx2 Sm inh >57, AmpC inh det 1%, AmpC nodet inh -6% and LT uptake inh inconclusive.
For O=C(c1ccco1)N1CCN(c2nc3ccccc3n3nnnc23)CC1 the results were Prx2 Sm inh >57, AmpC inh det 21%, AmpC nodet inh 40% and LT uptake inh -4%.
`O=C(c1cnccn1)N1CCC2(CC1)CCN(c1ccncc1)CC2` gave Prx2 Sm inh >57, AmpC inh det -3%, AmpC nodet inh 11% and LT uptake inh 5%.
COc1ccccc1S(=O)Cc1ccc(C(=O)NCc2ccccc2Cl)o1 (stereo not given) was read as Prx2 Sm inh >57, AmpC inh det 12%, AmpC nodet inh 4µM*[single pt active] and LT uptake inh inconclusive.
For COC(=O)C(C)Sc1nnc(Cc2cc(=O)[nH]c(=O)[nH]2)n1-c1ccc(OC)cc1 (stereo not given) the results were Prx2 Sm inh >57, AmpC inh det 13%, AmpC nodet inh 4µM*[single pt active] and LT uptake inh -12%.
Cc1ccccc1-c1nc(CS(=O)(=O)CC(=O)NCCN2CCOCC2)c(C)o1 was read as Prx2 Sm inh >57, AmpC inh det 6%, AmpC nodet inh 54% and LT uptake inh -12%.
COc1ccc(NC(=O)Nc2c(C)n(C)n(-c3ccccc3)c2=O)cc1 was read as Prx2 Sm inh >57, AmpC inh det 28%, AmpC nodet inh 4µM*[single pt active] and LT uptake inh -4%.
